PubChem BioAssay (NCI)
The panel holds about 83,000 compounds, 20% with a hit somewhere; the sample as a whole holds those more often.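 The endpoint reported here, percent growth, reads 100 for growth as untreated, 0 for no net growth and -100 for all cells dead.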 Values without a mark were called inactive. Active and inactive are the calls of the source. Rule for the calls: active = growth percent below 10; inactive = the rest.

Test system: HL-60(TB) leukemia
Experiment: NCI-60 one-dose screen, 48 h (100 = growth as untreated, 0 = no growth, -100 = all killed)
Conditions: 10 µM unless noted

SMILES | growth
COc1ccc(Cn2cc3c(c2-c2cc(OC)c(OC)c(OC)c2)CCCc2cnoc2-3)cc1N | -9.82% (active)
CCN(CC)CCOc1ccc(C(=C(c2ccccc2)C2CCCC2)c2ccc(OCCN(CC)CC)cc2)cc1 | -40.9% (active)
C#Cc1nc(/C=C\CCCCCCC(=O)NO)cs1 | -53.8% (active)
CCN(CC)c1ccc2c(c1)Oc1nc(N)c(C#N)c(N)c1C2Sc1ccc(C)cc1 (centres undefined) | -24.4% (active)
Nc1c(C(=O)c2ccccc2)sc2nc(-c3cnccn3)cc(-c3cccs3)c12 | 108%
CCOC(=O)C1=C(C)NC(C)=C(C(=O)OC(C)C)C1c1cccc(C#N)c1 (centres undefined) | 93.1%
CCCCOc1ccc(S(=O)(=O)N2CCN(c3nccc(N4CCOCC4)n3)CC2)cc1 | 32.4%
CCN1C(=O)N(CC)C2SC(N/N=C/c3cccs3)=NC21 (centres undefined) | 1.27% (active)
CC[C@@H](CO)Nc1ccc2ncc(C#Cc3cncc(C(=O)Nc4ccc(CN5CCN(C)CC5)c(C(F)(F)F)c4)c3)n2n1 | -27.3% (active)
N#Cc1c(-c2cccs2)cc(-c2cnccn2)nc1SCC(=O)N/N=C/c1ccncc1 | 118%
COc1ccccc1-n1cc(C#N)c(N)c1C(=O)c1ccc(C)cc1 | 56.7%
Oc1ccc(CSc2nnc(-c3cnccn3)n2-c2ccccc2)c2cccnc12 | 14.4%
CN(C)c1ccc(-c2cc(-c3c[nH]c4ccccc34)nc(N)c2C#N)cc1 | 20.6%
O=C(CN1CCN(c2cc(=O)n(-c3ccccc3)c3ccccc23)CC1)Nc1ccc(F)cc1 | 47.7%
